Screening data: PubChem, National Center for Advancing Translational Sciences (NCATS)
An excerpt weighted towards active compounds, which were near 6.5% of everything screened.
Vaccinia Venus = inhibitors of vaccinia virus (Venus reporter); Vaccinia virus Venus reporter expression, fluorescence; Potency, µM (top dose mostly 36.5 µM), usual class: inhibitors; actives 0.46% (n = 330,000); calls by dose curve; tested in A549 cells; note: nearly all actives have a fitted effect of over 30% in size
FMDV inh = blocks foot and mouth disease virus | FMDV antiviral cell-based qHTS | Potency, µM (top dose mostly 57.9 µM), usual class: inhibitors | actives 1.2% (n = 410,000) | AID 1159524; calls by dose curve; tested in HEK293T cells; note: read-out not given here; nearly all actives have a fitted effect of over 45% in size
LASV entry inh = Lassa virus entry inhibition; actives 1.2% (n = 300,000); Lassa virus pseudotype entry inhibition, cell reporter; Potency, µM (series often up to 37.9 µM), hits mostly inhibitors; calls by dose curve; tested in HEK293 cells; note: nearly all actives have a fitted effect of over 50% in size
Marburg entry inh = Marburg virus entry inhibition. Marburg virus pseudotyped entry inhibition, cell reporter. Potency, µM (doses to about 37.8 µM), actives largely listed as inhibitors. actives 1.8% (n = 300,000); calls by dose curve; tested in HEK293 cells
VACV mCherry inh = vaccinia inhibition (mCherry reporter); Vaccinia virus mCherry reporter infection, fluorescence; Potency, µM (series often up to 36.5 µM), usual class: inhibitors; actives 0.63% (n = 310,000); calls by dose curve; tested in A549 cells; note: nearly all actives have a fitted effect of over 35% in size
HCMV inh = blocks human cytomegalovirus replication. HFF cells, HCMV-luciferase reporter, 72 h; hits give low values. activity change, negative = inhibition, % at 57.5 µM. actives 4.5% (n = 410,000); in the data active = activity change below about -60%; inconclusive = no clear call, values can overlap the other calls; inactive = above about -39%
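Steps: HFFs plated, 16 h 37C; compounds added; HCMV-luciferase added to MOI 1 PFU/cell; 72 h 37C; OneGlo reagent, 5 min room temperature; luminescence read, normalized to controls.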
A number is an active result; - = inactive; ? = inconclusive; . = no result shown.

SMILES	Vaccinia Venus	FMDV inh	LASV entry inh	Marburg entry inh	VACV mCherry inh	HCMV inh
O=S(=O)(NC1CCCC1)OCC(Cl)(Cl)Cl	-	-	.	.	-	-63
Cc1cccc(C)c1NC(=O)CCCSc1nnc(-c2ccc(Cl)cc2)n1-c1ccccc1	?	14µM	?	?	13µM	-80
Cc1ccc2ccc3cc(C(=O)N4CCN(c5ccccc5F)CC4)nc3c2[nH]1	-	-	-	.	-	-
CN(Cc1ccccc1)C(=O)c1ccc(NC(=O)Cc2cccc(NC(=O)C3CCCN(C(=O)CCc4ccccc4)C3)c2)cc1 (configuration not stated)	?	?	.	.	-	-68
N#Cc1c(N)nc(SCc2ccncc2)c(C#N)c1-c1cccs1	?	15.8µM	?	?	?	?
Cc1ccc2c(c1)/C(=C/c1ccccc1)C(=O)N2	-	-	10µM	?	-	-
CN(CC(=O)Nc1ccccc1Br)C(=O)c1ccccc1OCc1ccc(Cl)cc1	-	?	?	-	0.1µM	-
CC(C)OC(=O)CC(=O)CSc1nc(-c2ccc(F)cc2)cc(-c2ccccc2)c1C#N	-	-	?	?	-	-62.0
CC1CN(S(=O)(=O)c2ccc(NC(=O)c3cc(-c4ccccc4O)n[nH]3)cc2)CC(C)O1 (configuration not stated)	.	?	21µM	12µM	.	-98
COc1ccccc1NC(=O)CSc1nc2ccccc2c2nc(-c3ccccc3)nn12	-	-	-	.	-	-
CCCCn1c(SCc2nnc(-c3ccccc3)o2)nc2c1c(=O)n(C)c(=O)n2C	-	-	-	-	-	-66
O=C(Nc1cccc([N+](=O)[O-])c1)c1ccc([N+](=O)[O-])o1	?	?	.	.	-	-87
Cc1csc(NC(=O)CCn2c(=O)oc3ccccc32)n1	.	-	-	-	.	-
O=C(CC1C[C@H](C(=O)N2CCCCC2)[C@@]2(CCc3ccccc3)c3[nH]c4ccccc4c3CCN2C1=O)NCCc1ccccn1 (some centres not stated)	?	-	.	.	10µM	-
CSc1cccc2sc(NC(=O)C3=COCCO3)nc12	-	-	-	-	-	-
COC(=O)C1=C(c2c(C)noc2C)C[C@@H]2CC[C@H]1N2C(=O)NC1CCCCC1	-	-	.	.	-	-
O=C(CC1(c2cccc(F)c2)CC(=O)N(Cc2cccnc2)C1=O)N1CCCCCCC1 (configuration not stated)	-	-	.	.	-	.
CCCCCCCCN1C(=O)[C@@H](CC(=O)NCCCOC)C[C@@]2(C(=O)OC)C1=C[C@H](C(C)(C)C)O[C@@H]2C	.	.	.	.	.	-
Cc1nonc1NC(=O)CSc1nc2ccccc2[nH]1	-	-	?	-	-	-
Cc1noc(/C=C/c2nn(C)cc2Cl)c1[N+](=O)[O-]	.	?	.	.	.	-98
CCCNc1nc(=S)n(-c2ccccc2)c(C)c1C(C)=O	-	-	-	-	-	?
COc1ccc(Cn2c(C(=O)O)c(CNCc3ccco3)c3ccc(OC)cc32)cc1	-	-	-	.	-	-
O=C(Cn1cc(SCc2cccc(F)c2)c2ccccc21)N1CCCC1	-	-	-	.	-	-
c1ccc(Oc2ccc(Nc3ncc(-c4ccccc4)o3)cc2)cc1	.	.	0.25µM	.	.	.
CSc1nc(C2CC2)cc(-c2cccs2)c1C#N	-	.	-	-	-	-102.0
SMILES	Vaccinia Venus	FMDV inh	LASV entry inh	Marburg entry inh	VACV mCherry inh	HCMV inh
O=C(CCN1C(=O)C2CCCCC2C1=O)Nc1nc2c(F)cc(F)cc2s1 (configuration not stated)	.	-	.	.	.	-
CCCC(=O)NC(c1cccs1)c1cc([N+](=O)[O-])c2cccnc2c1O (configuration not stated)	-	-	?	?	?	-99
COc1ccccc1Oc1cn[nH]c1-c1ccc(O)cc1O	.	-	.	.	.	-66
Cc1ccc(NC(=O)c2cccs2)cc1NC(=O)c1ccccc1Cl	.	-	.	.	.	-
CCC[C@H]1[C@@H](NC(=O)Nc2ccc(OC)cc2)CC[C@@]23CCCN2C(=O)CCC[C@@H]13	.	.	.	.	.	-
O=C(Nc1nc2cc3c(cc2s1)OCO3)C1CCCCC1	.	-	.	.	.	-
CS(=O)(=O)N1Cc2cnnn2-c2ccccc2C1C#N (configuration not stated)	-	-	.	.	-	-
NC(=O)c1sc2nc(-c3ccccc3)c3c(c2c1N)CCCC3	.	?	.	.	.	-61
O=C1CN(C(=O)CSc2nc3ccccc3n2CCc2ccccc2)c2ccccc2N1	-	-	-	?	-	-60
CN1C2CCC1CC(OC(c1ccccc1)c1ccc(Cl)cc1)C2 (configuration not stated)	.	.	.	3.16µM	.	?
